About 7,900 targets were measured; listed, in parts, are those with a hit and a random draw of the rest. About 0.6% of all pairs of compound and target were hits. Unmarked numbers belong to inactive results.
compound: COc1cc2nc(-c3cc(F)ccc3O)nc(N[C@@H]3CNC[C@H]3C(C)(C)O)c2cc1OC; assay: log2 fold change, soluble protein after heating vs DMSO (PISA); higher = thermal stabilisation; K562 cells, 10 uM, 30 min; active = over 0.2 and 3.5 SD of the protein, either way, in both replicates (recomputed)
Outline: (§1)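 K562 cells at 2×10^6 cells/mL were treated with 10 μM compound for 30 min. Aliquots were heated for 3 min across 48°C-58°C, pooled, and extracted in PBS with 0.5% NP-40 at 4°C; soluble protein was the supernatant after 21,000xg for 90 min. Soluble protein was quantified by TMTpro 16plex LC-MS/MS with channel sums equalised, and reported as log2 fold change in thermal stability against DMSO controls, with values from duplicates.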

Chain of UniProt Q9NZ09 (Q9NZ09 whole entry, looked up): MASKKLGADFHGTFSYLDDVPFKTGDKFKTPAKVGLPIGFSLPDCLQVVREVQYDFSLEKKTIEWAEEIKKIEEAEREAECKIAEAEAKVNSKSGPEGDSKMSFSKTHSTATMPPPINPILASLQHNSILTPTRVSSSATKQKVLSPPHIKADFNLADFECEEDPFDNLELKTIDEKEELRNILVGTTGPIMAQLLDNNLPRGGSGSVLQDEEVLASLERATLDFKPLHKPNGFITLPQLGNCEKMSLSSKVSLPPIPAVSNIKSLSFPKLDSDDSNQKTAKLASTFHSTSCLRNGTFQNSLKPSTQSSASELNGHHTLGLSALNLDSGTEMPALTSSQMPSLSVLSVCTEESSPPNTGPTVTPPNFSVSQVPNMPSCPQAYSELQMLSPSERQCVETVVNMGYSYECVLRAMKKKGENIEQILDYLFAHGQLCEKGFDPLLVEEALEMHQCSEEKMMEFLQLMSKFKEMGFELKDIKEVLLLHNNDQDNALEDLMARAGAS
Chain of UniProt P02585 (P02585 whole entry, looked up): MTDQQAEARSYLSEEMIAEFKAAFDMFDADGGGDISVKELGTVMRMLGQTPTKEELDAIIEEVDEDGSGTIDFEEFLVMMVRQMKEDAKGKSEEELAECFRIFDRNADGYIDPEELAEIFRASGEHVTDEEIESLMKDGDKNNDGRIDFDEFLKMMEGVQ
Chain of UniProt Q9Y4E8 (Q9Y4E8 whole entry, looked up): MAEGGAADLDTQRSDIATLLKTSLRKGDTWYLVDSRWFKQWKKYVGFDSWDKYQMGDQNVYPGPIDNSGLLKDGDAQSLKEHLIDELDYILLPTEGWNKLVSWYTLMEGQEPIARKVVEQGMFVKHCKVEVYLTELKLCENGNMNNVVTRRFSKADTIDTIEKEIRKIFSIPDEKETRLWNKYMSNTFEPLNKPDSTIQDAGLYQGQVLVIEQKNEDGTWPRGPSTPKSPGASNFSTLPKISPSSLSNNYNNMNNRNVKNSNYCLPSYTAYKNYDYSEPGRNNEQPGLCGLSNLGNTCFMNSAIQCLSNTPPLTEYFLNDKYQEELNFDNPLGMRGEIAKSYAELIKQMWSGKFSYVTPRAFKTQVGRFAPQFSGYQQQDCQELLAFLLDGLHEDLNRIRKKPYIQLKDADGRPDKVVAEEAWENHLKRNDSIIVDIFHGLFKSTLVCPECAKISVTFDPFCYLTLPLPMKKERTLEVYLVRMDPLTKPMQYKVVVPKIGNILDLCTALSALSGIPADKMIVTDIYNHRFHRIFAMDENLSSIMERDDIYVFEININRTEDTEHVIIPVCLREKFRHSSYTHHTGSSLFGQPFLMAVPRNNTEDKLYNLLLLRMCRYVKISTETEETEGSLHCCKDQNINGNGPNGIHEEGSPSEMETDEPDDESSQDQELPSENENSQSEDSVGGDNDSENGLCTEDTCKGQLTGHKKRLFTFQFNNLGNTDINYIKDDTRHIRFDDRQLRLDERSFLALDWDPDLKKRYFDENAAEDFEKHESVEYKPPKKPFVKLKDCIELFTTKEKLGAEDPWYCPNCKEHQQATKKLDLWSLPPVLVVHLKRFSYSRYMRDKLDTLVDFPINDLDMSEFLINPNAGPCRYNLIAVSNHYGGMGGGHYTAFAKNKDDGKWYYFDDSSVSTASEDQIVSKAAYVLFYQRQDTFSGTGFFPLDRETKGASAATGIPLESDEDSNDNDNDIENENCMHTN
Chain of UniProt Q9NP79 (Q9NP79 whole entry, looked up): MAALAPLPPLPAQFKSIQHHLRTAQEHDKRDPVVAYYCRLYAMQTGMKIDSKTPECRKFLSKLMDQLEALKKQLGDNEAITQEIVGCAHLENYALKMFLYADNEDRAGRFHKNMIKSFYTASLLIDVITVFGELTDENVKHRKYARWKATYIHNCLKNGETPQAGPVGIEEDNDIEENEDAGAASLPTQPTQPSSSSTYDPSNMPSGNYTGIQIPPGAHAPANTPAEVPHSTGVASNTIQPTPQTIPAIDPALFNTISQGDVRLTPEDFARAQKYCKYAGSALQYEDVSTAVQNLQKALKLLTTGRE
Chain of UniProt Q92973 (Q92973 whole entry, looked up): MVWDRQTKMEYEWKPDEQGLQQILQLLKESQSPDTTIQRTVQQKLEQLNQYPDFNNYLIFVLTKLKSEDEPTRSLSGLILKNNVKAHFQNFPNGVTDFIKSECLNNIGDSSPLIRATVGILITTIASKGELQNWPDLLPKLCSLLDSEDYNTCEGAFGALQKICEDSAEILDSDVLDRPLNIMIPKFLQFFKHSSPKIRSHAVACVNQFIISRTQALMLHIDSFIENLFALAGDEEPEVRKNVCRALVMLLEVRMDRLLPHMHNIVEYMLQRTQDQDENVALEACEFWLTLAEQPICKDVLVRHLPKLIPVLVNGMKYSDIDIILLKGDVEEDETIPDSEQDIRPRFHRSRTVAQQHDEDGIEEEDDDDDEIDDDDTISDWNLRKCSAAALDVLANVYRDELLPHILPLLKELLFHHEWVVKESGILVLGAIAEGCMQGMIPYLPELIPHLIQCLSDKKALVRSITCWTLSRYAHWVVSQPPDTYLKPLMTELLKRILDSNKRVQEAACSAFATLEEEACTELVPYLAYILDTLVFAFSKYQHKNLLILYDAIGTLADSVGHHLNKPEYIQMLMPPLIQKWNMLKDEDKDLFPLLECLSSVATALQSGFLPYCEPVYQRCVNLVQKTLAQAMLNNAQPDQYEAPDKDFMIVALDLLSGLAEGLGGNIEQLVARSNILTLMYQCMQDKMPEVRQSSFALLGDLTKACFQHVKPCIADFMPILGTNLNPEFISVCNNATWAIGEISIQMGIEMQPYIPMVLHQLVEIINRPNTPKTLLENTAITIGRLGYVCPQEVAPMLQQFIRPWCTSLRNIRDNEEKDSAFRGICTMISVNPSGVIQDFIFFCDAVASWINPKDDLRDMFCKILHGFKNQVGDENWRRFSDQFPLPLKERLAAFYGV
Chain of UniProt P13010 (P13010 whole entry, looked up): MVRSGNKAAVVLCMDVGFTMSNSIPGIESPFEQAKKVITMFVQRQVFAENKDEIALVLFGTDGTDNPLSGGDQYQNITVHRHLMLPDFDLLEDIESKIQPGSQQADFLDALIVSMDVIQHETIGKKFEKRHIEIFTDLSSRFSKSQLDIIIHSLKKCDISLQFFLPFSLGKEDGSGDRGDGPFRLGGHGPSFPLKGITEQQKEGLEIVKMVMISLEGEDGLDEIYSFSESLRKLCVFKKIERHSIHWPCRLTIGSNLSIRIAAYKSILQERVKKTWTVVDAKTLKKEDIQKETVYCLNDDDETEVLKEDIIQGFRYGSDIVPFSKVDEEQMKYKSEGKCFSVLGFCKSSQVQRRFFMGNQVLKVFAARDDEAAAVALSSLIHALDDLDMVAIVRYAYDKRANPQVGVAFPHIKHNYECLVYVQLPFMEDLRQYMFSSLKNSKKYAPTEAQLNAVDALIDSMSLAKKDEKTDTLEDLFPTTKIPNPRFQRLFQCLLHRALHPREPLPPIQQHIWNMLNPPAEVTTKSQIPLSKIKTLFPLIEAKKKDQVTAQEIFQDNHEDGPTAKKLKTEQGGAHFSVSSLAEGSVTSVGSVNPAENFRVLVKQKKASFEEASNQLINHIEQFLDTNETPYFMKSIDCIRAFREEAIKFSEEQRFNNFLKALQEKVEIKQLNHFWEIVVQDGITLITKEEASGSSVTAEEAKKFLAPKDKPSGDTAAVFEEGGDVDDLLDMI
Chain of UniProt Q9NUM4 (Q9NUM4 whole entry, looked up): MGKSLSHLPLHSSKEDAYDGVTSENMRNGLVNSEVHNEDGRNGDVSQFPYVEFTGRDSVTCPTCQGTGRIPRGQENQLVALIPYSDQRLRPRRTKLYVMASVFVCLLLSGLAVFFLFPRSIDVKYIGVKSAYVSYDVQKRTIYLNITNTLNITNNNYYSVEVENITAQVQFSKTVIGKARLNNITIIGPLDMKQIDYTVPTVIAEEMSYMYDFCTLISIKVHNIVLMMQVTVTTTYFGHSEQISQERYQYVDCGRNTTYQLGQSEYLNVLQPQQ
Chain of UniProt Q96AJ9 (Q96AJ9 whole entry, looked up): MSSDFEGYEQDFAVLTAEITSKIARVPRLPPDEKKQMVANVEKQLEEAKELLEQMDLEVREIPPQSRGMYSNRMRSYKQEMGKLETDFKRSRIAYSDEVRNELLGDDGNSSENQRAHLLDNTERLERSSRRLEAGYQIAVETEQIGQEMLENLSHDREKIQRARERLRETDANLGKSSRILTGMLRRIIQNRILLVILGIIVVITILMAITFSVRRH
Chain of UniProt Q01081 (Q01081 whole entry, looked up): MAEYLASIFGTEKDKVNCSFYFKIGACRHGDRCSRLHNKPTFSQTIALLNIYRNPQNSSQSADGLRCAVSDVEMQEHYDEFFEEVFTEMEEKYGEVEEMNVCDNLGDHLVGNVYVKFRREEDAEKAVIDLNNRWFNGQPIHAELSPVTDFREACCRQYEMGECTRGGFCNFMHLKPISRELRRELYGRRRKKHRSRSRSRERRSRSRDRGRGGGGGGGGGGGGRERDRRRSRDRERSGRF
Chain of UniProt Q9Y5K5 (Q9Y5K5 whole entry, looked up): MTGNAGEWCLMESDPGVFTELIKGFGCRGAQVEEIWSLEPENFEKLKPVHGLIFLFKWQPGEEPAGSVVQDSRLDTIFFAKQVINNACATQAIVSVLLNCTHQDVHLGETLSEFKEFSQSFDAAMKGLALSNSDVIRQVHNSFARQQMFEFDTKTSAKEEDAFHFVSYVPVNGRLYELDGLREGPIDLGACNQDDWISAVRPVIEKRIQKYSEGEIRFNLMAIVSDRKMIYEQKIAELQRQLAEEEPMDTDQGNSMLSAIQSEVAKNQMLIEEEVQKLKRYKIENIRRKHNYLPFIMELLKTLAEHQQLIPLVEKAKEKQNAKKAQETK
Chain of UniProt P51809 (P51809 whole entry, looked up): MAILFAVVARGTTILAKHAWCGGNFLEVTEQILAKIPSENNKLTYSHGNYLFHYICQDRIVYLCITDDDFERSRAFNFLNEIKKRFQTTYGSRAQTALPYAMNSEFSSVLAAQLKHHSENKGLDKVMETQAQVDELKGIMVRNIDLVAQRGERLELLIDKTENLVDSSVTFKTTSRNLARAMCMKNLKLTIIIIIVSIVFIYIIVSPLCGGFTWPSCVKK

Row | Target | log2 fold change
1 | TSG101 (UniProt Q99816) | 0.007
2 | VTA1 (UniProt Q9NP79) | 0.056
3 | VDAC1 (UniProt P21796) | -0.023
4 | WASHC2C, A0A096LPC5 | 0.305
5 | VTI1B (UniProt Q9UEU0) | 0
6 | UBE2Q1 (UniProt Q7Z7E8) | 0.012
7 | TMEM106B (UniProt Q9NUM4) | -0.027
8 | TMEM164 (UniProt Q5U3C3) | 0.098
9 | USP48 isoform 8 (UniProt Q86UV5) | -0.267
10 | USP15 (UniProt Q9Y4E8) | 0.016
11 | UFD1 isoform 1 (UniProt Q92890) | -0.052
12 | WDR46 (UniProt O15213) | 0.037
13 | USP14 (UniProt P54578) | -0.008
14 | XPNPEP3 (UniProt Q9NQH7) | 0.027
15 | UCHL5 (UniProt Q9Y5K5) | 0.04
16 | VPS16 (UniProt Q9H269) | -0.009
17 | VAMP7 (UniProt P51809) | 0.099
18 | XPO1 (UniProt O14980) | 0.023

Row | Target | log2 fold change
19 | TNFRSF10A (UniProt O00220) | 0.024
20 | UBLCP1 (UniProt Q8WVY7) | 0.181
21 | TMEM189-UBE2V1 (UniProt I3L0A0) | -0.048
22 | WASH2P (UniProt Q6VEQ5) | 0.067
23 | VTI1A (UniProt Q96AJ9) | -0.003
24 | TNNC2 (UniProt P02585) | 0.014
25 | TMEM223 (UniProt A0PJW6) | -0.147
26 | U2AF1 isoform 2 (UniProt Q01081) | 0.06
27 | XRCC5 (UniProt P13010) | -0.232
28 | TNPO1 (UniProt Q92973) | -0.156
29 | VPS52 (UniProt Q8N1B4) | 0.058
30 | TMEM263 (UniProt Q8WUH6) | -0.789 (active)
31 | USP25 isoform 3 (UniProt Q9UHP3) | 0.004
32 | VPS50 (UniProt Q96JG6) | 0.012
33 | UBAP1 isoform 4 (UniProt Q9NZ09) | -0.017
34 | TNPO2 (UniProt O14787) | -0.069
35 | VPS18 (UniProt Q9P253) | -0.017
36 | TRIM28 (UniProt Q13263) | 0.003

compound: COc1cc2ncnc(Nc3ccc(F)c(Cl)c3)c2cc1OCCCN1CCOCC1 [gefitinib]; assay: as above
Outline: as §1

Row | Target | log2 fold change
37 | TSG101 (UniProt Q99816) | 0.011
38 | VTA1 (UniProt Q9NP79) | -0.003
39 | VDAC1 (UniProt P21796) | -0.007
40 | WASHC2C, A0A096LPC5 | 0.018
41 | VTI1B (UniProt Q9UEU0) | -0.023
42 | UBE2Q1 (UniProt Q7Z7E8) | -0.02
43 | TMEM106B (UniProt Q9NUM4) | 0.04
44 | TMEM164 (UniProt Q5U3C3) | -0.013
45 | USP48 isoform 8 (UniProt Q86UV5) | 0.093
46 | USP15 (UniProt Q9Y4E8) | 0.028
47 | UFD1 isoform 1 (UniProt Q92890) | -0.001
48 | WDR46 (UniProt O15213) | -0.036
49 | USP14 (UniProt P54578) | 0.007
50 | XPNPEP3 (UniProt Q9NQH7) | -0.002
51 | UCHL5 (UniProt Q9Y5K5) | 0.008
52 | VPS16 (UniProt Q9H269) | -0.1
53 | VAMP7 (UniProt P51809) | 0.033
54 | XPO1 (UniProt O14980) | -0.032

Row | Target | log2 fold change
55 | TNFRSF10A (UniProt O00220) | -0.012
56 | UBLCP1 (UniProt Q8WVY7) | 0.044
57 | TMEM189-UBE2V1 (UniProt I3L0A0) | -0.034
58 | WASH2P (UniProt Q6VEQ5) | 0.001
59 | VTI1A (UniProt Q96AJ9) | 0.024
60 | TNNC2 (UniProt P02585) | 0.008
61 | TMEM223 (UniProt A0PJW6) | -0.028
62 | U2AF1 isoform 2 (UniProt Q01081) | 0.036
63 | XRCC5 (UniProt P13010) | 0.076
64 | TNPO1 (UniProt Q92973) | -0.001
65 | VPS52 (UniProt Q8N1B4) | 0.014
66 | TMEM263 (UniProt Q8WUH6) | -0.042
67 | USP25 isoform 3 (UniProt Q9UHP3) | 0.032
68 | VPS50 (UniProt Q96JG6) | 0.007
69 | UBAP1 isoform 4 (UniProt Q9NZ09) | 0.088
70 | TNPO2 (UniProt O14787) | 0.027
71 | VPS18 (UniProt Q9P253) | -0.028
72 | TRIM28 (UniProt Q13263) | 0.002

— the supplement of paper PMC10849652
